Assay in all cases: DAPPL (digital affinity profiling via proximity ligation, sequencing); 10 mM Tris-HCl pH 7.5, 50 mM NaCl, 1 mM DTT, 4% glycerol, room temperature, 30 min; GST-TFs on glutathione beads, 16-mer random dsDNA library, 0.1% formaldehyde crosslink after washing; high values mean tight binding
One test concerns the target T1, FEV (Homo sapiens, UniProt Q99581 1-238).
T1 sequence: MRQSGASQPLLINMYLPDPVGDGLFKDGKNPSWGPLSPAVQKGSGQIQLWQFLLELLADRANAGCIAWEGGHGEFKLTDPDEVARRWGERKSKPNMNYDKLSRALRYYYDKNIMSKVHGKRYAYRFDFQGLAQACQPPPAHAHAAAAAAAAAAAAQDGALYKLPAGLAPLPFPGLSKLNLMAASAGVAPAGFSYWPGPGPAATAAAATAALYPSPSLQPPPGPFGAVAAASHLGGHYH
The following applies: protein: recombinant; tags: N-terminal GST; dsDNA, one strand shown. The procedure, abridged:
(§1)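 Binding signal is each hexamer's read frequency for a factor divided by its frequency in the tag-only sample. The factors were GST-fused human transcription factors from yeast, captured on glutathione beads, DNA-barcoded and pooled with that sample. Pools were incubated with 200 nmole of a random double-stranded 16-mer DNA library in Tris/NaCl/DTT/glycerol buffer at room temperature for 30 min, then washed, crosslinked with 0.1% formaldehyde, proximity-ligated with BsaI/T4 ligase (1 h, 37 °C), PCR-amplified and sequenced on an Illumina NextSeq500.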

The target of the next test is ETV5 (Homo sapiens, UniProt P41161 1-510). Conditions: protein: recombinant; tags: N-terminal GST; dsDNA, one strand shown. The gist of the method: as §1
In another test the target is HSF1 (Homo sapiens, UniProt Q00613 1-529). The following applies: protein: recombinant; tags: N-terminal GST; chain copies: 3; dsDNA, one strand shown. The procedure, abridged: as §1
A further test deals with T2, SPIC (Homo sapiens, UniProt Q8N5J4 1-248).
T2 sequence: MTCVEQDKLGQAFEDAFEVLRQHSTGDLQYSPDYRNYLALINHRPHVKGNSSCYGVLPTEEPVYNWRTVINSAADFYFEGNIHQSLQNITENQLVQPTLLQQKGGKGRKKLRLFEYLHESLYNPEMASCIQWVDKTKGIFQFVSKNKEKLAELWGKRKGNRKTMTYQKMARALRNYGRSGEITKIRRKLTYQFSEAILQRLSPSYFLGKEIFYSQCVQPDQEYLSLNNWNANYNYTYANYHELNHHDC
The following applies: protein: recombinant; tags: N-terminal GST; dsDNA, one strand shown. The gist of the method:
as §1

A further test addresses ELF4 (Homo sapiens, UniProt Q99607 1-663). The following applies: protein: recombinant; tags: N-terminal GST; dsDNA, one strand shown. The procedure, abridged: as §1
The next test has as its target T3, ELK4 (Homo sapiens, UniProt P28324-2 1-405).
T3 sequence: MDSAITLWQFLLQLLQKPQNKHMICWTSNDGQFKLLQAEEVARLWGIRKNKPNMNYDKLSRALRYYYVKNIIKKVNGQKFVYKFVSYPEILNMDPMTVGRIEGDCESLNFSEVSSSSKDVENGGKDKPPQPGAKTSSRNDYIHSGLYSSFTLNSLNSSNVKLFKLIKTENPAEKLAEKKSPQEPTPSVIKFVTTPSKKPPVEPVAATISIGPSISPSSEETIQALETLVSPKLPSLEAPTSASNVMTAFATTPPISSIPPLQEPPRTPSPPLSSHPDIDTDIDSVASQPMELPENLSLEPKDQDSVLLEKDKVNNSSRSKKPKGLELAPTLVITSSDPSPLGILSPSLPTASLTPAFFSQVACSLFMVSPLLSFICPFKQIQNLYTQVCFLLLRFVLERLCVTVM
The following applies: protein: recombinant; tags: N-terminal GST; dsDNA, one strand shown. The gist of the method:
as §1

Another test has as its target T4, ETV2 (Homo sapiens, UniProt O00321 1-342).
T4 sequence: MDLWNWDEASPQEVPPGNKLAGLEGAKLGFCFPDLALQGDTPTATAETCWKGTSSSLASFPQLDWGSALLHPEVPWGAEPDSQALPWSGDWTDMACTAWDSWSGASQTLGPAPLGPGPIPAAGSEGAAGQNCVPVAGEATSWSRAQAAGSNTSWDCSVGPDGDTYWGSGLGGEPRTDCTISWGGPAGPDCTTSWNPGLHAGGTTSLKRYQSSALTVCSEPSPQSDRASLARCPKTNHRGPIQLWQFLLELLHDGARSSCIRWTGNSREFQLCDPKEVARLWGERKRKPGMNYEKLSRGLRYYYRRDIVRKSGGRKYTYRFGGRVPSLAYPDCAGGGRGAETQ
Conditions: protein: recombinant; tags: N-terminal GST; dsDNA, one strand shown. The gist of the method: as §1

The target in the next test is T5, ELF3 (Homo sapiens, UniProt P78545 1-371).
T5 sequence: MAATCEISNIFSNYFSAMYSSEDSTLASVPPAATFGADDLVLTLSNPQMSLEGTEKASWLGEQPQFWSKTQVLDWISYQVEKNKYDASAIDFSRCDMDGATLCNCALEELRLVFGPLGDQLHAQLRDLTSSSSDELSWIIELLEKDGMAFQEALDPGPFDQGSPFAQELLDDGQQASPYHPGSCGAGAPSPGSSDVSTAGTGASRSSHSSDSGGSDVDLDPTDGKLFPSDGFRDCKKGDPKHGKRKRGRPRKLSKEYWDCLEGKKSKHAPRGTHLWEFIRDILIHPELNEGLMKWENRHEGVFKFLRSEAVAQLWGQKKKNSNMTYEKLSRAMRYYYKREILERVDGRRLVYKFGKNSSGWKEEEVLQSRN
The following applies: protein: recombinant; tags: N-terminal GST; dsDNA, one strand shown. The procedure, abridged:
as §1

A further test deals with CRX (Homo sapiens, UniProt O43186 1-299). Conditions: protein: recombinant; tags: N-terminal GST; dsDNA, one strand shown. The gist of the method: as §1
A further test has as its target ETV1 (Homo sapiens, UniProt P50549 1-477). The following applies: protein: recombinant; tags: N-terminal GST; dsDNA, one strand shown. The procedure, abridged:
as §1

The target in a further test is T6, ERF (Homo sapiens, UniProt P50548 1-548).
T6 sequence: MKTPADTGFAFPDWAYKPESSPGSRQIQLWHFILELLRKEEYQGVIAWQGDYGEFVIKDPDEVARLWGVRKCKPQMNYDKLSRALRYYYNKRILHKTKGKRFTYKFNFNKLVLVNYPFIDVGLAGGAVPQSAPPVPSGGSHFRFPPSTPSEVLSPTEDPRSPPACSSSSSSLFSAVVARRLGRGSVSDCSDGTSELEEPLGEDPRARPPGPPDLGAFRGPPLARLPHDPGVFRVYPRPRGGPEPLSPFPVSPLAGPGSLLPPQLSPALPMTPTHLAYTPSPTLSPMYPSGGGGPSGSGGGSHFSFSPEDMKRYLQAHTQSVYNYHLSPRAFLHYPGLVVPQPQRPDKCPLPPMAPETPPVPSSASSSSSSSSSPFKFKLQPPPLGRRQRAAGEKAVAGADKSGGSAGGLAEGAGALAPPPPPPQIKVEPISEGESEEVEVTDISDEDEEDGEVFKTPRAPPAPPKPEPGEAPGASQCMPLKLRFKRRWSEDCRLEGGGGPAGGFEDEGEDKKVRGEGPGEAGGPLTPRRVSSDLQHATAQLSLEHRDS
The following applies: protein: recombinant; tags: N-terminal GST; dsDNA, one strand shown. The procedure, abridged: as §1

Another test deals with T7, ETV3L (Homo sapiens, UniProt Q6ZN32 1-361).
T7 sequence: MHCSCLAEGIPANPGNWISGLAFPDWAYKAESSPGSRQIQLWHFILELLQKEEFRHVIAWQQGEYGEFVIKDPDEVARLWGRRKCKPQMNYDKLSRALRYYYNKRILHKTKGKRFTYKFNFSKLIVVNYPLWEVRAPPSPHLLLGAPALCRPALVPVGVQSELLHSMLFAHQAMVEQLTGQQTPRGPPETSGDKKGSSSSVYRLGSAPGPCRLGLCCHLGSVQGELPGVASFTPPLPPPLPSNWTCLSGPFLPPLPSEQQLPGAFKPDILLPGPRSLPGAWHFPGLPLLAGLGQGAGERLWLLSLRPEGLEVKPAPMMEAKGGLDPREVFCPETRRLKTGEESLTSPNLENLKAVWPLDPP
The following applies: protein: recombinant; tags: N-terminal GST; dsDNA, one strand shown. The procedure, abridged:
as §1

The target of a further test is T8, ETS2 (Homo sapiens, UniProt P15036 1-469).
T8 sequence: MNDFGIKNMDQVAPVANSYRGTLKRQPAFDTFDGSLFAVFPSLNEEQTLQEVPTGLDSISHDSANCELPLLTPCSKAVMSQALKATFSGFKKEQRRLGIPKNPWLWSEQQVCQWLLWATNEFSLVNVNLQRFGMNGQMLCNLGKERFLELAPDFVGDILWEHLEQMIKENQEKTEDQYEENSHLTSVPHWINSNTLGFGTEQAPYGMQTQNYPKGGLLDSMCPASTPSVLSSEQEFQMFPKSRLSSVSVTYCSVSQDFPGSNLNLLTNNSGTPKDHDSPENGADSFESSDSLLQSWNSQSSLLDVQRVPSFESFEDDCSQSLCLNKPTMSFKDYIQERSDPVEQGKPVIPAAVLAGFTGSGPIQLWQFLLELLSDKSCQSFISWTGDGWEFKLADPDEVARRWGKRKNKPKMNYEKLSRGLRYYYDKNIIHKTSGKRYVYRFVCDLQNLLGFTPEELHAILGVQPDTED
Conditions: protein: recombinant; tags: N-terminal GST; dsDNA, one strand shown. The gist of the method:
as §1

The target in the next test is T9, SPDEF (Homo sapiens, UniProt O95238 1-335).
T9 sequence: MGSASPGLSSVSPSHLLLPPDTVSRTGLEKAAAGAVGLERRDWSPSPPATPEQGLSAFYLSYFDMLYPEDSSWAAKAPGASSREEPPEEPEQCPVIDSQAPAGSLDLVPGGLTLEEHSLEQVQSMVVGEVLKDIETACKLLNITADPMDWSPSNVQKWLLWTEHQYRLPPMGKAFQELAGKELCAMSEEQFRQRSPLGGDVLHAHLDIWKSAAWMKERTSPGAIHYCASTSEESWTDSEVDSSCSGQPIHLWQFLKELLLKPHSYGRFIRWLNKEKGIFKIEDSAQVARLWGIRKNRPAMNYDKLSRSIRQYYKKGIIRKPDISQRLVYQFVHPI
Conditions: protein: recombinant; tags: N-terminal GST; dsDNA, one strand shown. The gist of the method: as §1

In a further test the target is T10, ETV7 (Homo sapiens, UniProt Q9Y603 1-341).
T10 sequence: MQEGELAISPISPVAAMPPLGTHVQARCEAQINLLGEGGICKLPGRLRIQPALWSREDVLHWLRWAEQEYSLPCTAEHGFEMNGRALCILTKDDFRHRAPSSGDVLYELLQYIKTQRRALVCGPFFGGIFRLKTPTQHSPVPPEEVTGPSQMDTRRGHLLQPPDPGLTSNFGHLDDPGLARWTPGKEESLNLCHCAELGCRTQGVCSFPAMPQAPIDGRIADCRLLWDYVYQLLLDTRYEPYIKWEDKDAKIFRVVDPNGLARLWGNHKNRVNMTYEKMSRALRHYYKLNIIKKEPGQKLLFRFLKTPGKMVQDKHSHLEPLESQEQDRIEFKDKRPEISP
The following applies: protein: recombinant; tags: N-terminal GST; dsDNA, one strand shown. The procedure, abridged: as §1

The next test concerns the target T11, ELF5 (Homo sapiens, UniProt Q9UKW6-2 1-255).
T11 sequence: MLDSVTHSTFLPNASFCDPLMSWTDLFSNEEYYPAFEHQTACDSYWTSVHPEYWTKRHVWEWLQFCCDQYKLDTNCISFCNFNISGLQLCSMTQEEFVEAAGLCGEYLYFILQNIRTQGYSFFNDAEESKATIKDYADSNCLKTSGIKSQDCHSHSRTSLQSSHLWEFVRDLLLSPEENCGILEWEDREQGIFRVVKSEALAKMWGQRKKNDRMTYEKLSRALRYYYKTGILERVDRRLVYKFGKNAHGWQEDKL
Conditions: protein: recombinant; tags: N-terminal GST; dsDNA, one strand shown. The procedure, abridged: as §1

The target in the next test is T12, ETV3 (Homo sapiens, UniProt P41162-2 1-143).
T12 sequence: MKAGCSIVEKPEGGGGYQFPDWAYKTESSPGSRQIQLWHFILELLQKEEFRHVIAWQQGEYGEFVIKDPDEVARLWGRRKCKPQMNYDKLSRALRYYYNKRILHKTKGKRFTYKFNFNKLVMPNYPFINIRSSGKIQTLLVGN
Conditions: protein: recombinant; tags: N-terminal GST; dsDNA, one strand shown. The procedure, abridged: as §1

For another test, the target named is ETV6 (Homo sapiens, UniProt P41212 1-452). The following applies: protein: recombinant; tags: N-terminal GST; dsDNA, one strand shown. The gist of the method: as §1

These results are taken from paper PMC7862700, “An all-to-all approach to the identification of sequence-specific readers for epigenetic DNA modifications on cytosine”.

Sequence of CRX (O43186 whole entry): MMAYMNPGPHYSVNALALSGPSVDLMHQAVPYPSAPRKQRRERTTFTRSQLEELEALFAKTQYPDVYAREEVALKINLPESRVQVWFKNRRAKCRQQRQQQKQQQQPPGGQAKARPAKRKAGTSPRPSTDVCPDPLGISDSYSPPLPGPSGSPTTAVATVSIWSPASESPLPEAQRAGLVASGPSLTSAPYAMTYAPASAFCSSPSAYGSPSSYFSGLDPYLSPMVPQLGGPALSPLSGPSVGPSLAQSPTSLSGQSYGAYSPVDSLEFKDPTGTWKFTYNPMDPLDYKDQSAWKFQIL
Sequence of ETV5 (P41161 whole entry): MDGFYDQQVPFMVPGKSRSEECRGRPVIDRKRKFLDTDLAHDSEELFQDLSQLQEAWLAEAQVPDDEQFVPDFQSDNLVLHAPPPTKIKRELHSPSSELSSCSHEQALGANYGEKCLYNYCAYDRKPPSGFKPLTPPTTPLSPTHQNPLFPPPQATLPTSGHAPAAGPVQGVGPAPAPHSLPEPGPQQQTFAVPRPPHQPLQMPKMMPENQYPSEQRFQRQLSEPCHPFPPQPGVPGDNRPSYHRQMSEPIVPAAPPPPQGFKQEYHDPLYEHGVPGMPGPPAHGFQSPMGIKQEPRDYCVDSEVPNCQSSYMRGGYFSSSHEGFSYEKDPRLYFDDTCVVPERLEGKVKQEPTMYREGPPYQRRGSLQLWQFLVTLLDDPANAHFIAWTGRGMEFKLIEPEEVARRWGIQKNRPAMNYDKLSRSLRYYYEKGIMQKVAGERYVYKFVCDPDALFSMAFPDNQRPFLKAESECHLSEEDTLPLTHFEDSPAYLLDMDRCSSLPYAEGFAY
Sequence of HSF1 (Q00613 whole entry): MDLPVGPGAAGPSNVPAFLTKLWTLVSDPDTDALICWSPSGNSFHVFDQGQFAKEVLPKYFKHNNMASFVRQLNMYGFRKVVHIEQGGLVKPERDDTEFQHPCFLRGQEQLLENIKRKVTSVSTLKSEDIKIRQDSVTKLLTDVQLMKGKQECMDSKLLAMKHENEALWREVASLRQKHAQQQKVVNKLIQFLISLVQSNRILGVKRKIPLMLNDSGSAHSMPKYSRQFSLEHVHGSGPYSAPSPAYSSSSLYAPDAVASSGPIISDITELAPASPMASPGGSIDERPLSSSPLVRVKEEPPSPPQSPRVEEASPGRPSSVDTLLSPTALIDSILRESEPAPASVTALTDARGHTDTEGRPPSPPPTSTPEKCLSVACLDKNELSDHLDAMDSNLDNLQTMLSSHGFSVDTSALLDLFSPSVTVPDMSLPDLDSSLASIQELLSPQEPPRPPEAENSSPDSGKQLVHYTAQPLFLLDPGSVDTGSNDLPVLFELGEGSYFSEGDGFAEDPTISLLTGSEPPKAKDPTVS
Sequence of ETV1 (P50549 whole entry): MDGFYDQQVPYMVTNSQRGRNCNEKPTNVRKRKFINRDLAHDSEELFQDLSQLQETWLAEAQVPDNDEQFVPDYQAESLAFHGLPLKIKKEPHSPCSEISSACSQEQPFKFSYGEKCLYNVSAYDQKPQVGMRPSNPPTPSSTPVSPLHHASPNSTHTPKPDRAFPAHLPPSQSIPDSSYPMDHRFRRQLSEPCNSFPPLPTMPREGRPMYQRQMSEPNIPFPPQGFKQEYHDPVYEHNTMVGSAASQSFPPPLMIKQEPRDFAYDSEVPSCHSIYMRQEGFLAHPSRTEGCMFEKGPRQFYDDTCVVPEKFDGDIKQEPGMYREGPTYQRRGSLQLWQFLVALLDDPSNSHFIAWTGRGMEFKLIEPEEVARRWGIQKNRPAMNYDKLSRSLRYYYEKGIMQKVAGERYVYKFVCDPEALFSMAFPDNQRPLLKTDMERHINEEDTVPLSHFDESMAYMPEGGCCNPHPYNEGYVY
Sequence of ELF4 (Q99607 whole entry): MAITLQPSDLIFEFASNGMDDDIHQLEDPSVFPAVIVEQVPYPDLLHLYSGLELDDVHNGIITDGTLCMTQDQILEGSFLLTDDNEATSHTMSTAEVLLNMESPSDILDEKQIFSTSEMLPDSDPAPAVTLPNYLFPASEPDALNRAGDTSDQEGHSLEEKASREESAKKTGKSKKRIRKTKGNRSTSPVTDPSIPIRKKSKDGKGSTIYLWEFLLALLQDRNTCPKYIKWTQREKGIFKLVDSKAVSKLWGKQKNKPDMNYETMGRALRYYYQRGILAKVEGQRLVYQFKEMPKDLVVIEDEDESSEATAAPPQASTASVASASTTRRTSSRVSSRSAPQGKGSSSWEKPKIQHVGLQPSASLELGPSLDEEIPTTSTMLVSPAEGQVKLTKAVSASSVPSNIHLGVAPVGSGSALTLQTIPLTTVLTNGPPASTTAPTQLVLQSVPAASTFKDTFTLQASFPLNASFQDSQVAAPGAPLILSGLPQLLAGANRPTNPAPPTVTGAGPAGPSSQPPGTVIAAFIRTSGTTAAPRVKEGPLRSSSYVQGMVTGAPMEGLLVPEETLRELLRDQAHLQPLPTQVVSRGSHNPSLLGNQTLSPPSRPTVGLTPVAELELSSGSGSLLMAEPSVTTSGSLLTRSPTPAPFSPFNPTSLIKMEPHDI
Sequence of ETV6 (P41212 whole entry): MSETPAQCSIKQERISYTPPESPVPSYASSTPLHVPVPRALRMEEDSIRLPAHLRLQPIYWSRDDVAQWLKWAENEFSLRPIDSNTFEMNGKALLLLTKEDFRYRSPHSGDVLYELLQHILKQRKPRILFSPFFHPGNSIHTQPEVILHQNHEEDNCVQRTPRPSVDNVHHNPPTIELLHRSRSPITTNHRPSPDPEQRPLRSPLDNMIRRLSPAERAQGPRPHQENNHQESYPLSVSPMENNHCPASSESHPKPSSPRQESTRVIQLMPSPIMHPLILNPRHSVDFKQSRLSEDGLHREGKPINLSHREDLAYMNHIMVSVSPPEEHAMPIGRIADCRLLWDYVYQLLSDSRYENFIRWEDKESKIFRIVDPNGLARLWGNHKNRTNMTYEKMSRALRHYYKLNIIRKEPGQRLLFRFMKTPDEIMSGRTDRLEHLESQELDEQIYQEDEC

In the case of AATAAT, the binding signal with FEV is 1.28 fold enrichment (6-mer frequency, TF over GST control); in the test with ETV5, 1.35 fold enrichment (6-mer frequency, TF over GST control); with HSF1, 1.93 fold enrichment (6-mer frequency, TF over GST control); in the test with SPIC, 1.31 fold enrichment (6-mer frequency, TF over GST control); in the test with ELF4, 1.24 fold enrichment (6-mer frequency, TF over GST control); in the test with ELK4, 1.22 fold enrichment (6-mer frequency, TF over GST control). For the same sequence, the binding signal with ETV2 was 1.34 fold enrichment (6-mer frequency, TF over GST control); with ELF3 it was 1.42 fold enrichment (6-mer frequency, TF over GST control); in the test with CRX it was 2.41 fold enrichment (6-mer frequency, TF over GST control); in the test with ETV1 it was 1.24 fold enrichment (6-mer frequency, TF over GST control); in the test with ERF it was 1.52 fold enrichment (6-mer frequency, TF over GST control); with ETV3L, 1.35 fold enrichment (6-mer frequency, TF over GST control). For the same sequence, the binding signal with ETS2 was 1.42 fold enrichment (6-mer frequency, TF over GST control); with SPDEF, 1.21 fold enrichment (6-mer frequency, TF over GST control); with ETV7 it was 1.23 fold enrichment (6-mer frequency, TF over GST control); in the test with ELF5 it was 1.29 fold enrichment (6-mer frequency, TF over GST control); in the test with ETV3, 1.27 fold enrichment (6-mer frequency, TF over GST control); in the test with ETV6 it was 1.34 fold enrichment (6-mer frequency, TF over GST control).
